# Source: PubChem
# Tau FP inhib – qHTS for Inhibitors of Tau Fibril Formation, Fluorescence Polarization; K18 P301L tau heparin fibrillization, Alexa594 FP, 6 h; Potency, µM (titrated, usually from 57.7 µM), for inactives: at the top dose activity, negative = inhibition, usual class: inhibitors; 280,000 tested, 0.39% active; note: nearly all actives have a fitted effect of over 55% in size
# Target sequence (P10636 561-689 P618L limits assumed): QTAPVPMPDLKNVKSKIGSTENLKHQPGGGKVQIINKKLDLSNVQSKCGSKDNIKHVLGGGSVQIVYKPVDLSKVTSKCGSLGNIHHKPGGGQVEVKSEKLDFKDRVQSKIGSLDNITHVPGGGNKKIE
#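 Recombinant K18 P301L […], labeled with Alexa 594 at 0.24 uM over 15 uM unlabeled; heparin inducer 20 uM final; 37 C, 6 hr; FP endpoint.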
# TR SRC2 fluor cs – Total Fluorescence Counterscreen for Inhibitors of the Interaction of Thyroid Hormone Receptor and Steroid Receptor Coregulator 2. TRb/SRC2 Texas Red total fluorescence interference. Potency, µM (titrated, usually from 106 µM), for inactives: at the top dose fluorescence change, negative = quenching. 280,000 tested, 0.29% active; active = well fitted curve in either direction with a large enough effect; inconclusive = small, poorly fitted or top-dose-only effect
#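 Human TRb ligand-binding domain at 0.6 uM with 20 nM Texas Red SRC2 peptide in Tris buffer containing 1 uM T3 and 5% DMSO, incubated with compound 5 h at ambient temperature. Total fluorescence (555/632 nm) calculated as parallel + 2 × perpendicular.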
# Tau fluor cs – Counterscreen qHTS for Inhibitors of Tau Fibril Formation, Fluorescence Polarization; tau K18 P301L Alexa594 fluorescence, heparin fibrillization; Potency, µM (series often up to 57.7 µM), inactives show top-dose activity change, negative = decrease; 280,000 tested, 0.93% active; note: nearly all actives have a fitted effect of over 55% in size
#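 Human tau K18 P301L (15 uM unlabeled, 0.24 uM Alexa 594-labeled) in 100 mM sodium acetate pH 7 with 20 uM heparin, 6 hr at 37 C. ThT 30 uM added, 1 hr ambient; Alexa 594 FP and total fluorescence read at 555/632 nm.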
# Tau ThT inhib – qHTS for Inhibitors of Tau Fibril Formation, Thioflavin T Binding; Potency, µM (top dose mostly 57.4 µM), for the others: at the top dose activity, negative = inhibition, hits mostly inhibitors; recombinant tau K18 P301L (four-repeat tau fragment), heparin-induced fibrillization, ThT fluorescence; AID 1460, 2008; 270,000 tested, 2.1% active; note: nearly all actives have a fitted effect of over 55% in size
#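 In this qHTS, human K18 P301L tau is incubated with compound and heparin for 6 hr at 37 C, and Thioflavin T fluorescence then reports fibril load.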
# TRb SRC2 PPI – qHTS for Inhibitors of the Interaction of Thyroid Hormone Receptor and Steroid Receptor Coregulator 2. Thyroid hormone receptor beta (Homo sapiens), P10828. 280,000 tested, 0.065% active. Potency, µM (series often up to 106 µM), without a hit: at the top dose activity change, negative = inhibition, hits mostly inhibitors. TRbeta-SRC2 peptide binding, fluorescence polarization; receptor liganded with 1 µM T3;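 note: plate controls were bound peptide for no effect and peptide without receptor for full effect; nearly all actives have a fitted effect of over 50% in size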
# Target sequence (P10828 whole entry, looked up): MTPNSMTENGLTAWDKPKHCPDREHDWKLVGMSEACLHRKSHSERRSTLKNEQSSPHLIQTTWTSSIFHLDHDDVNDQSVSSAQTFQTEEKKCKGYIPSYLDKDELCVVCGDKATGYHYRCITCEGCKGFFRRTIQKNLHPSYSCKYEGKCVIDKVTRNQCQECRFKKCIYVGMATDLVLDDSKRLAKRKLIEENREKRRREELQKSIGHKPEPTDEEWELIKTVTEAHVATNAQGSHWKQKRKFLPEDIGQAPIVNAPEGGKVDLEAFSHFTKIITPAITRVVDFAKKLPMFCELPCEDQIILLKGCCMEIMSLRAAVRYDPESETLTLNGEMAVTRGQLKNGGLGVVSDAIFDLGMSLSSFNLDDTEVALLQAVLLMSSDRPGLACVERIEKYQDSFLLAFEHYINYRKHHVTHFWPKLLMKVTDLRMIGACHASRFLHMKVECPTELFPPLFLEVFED
#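 Human TRb LBD (0.6 uM) plus Texas Red-labeled SRC2 peptide (20 nM), 1uM T3, 5% DMSO, 5 hr at ambient temperature. Decreased polarization (555/632 nm) flags inhibition; data normalized to free and bound peptide controls.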
# * hit, by the source's call; ? = inconclusive; . = no result given; ! = not confirmed by another sample; [ ] = remark or other dose. Most compounds without a hit are left out; they make up all but 3% or so of the library. Unless noted, calls come from the whole dose curve; as a rule, active = well fitted curve in the direction sought with a large enough effect; inconclusive = small, poorly fitted or top-dose-only effect, or another doubt; inactive = no such curve, though single readings can be large; an effect the other way counts as inactive or inconclusive. Unless noted, % is set by controls: 0 for no effect and ±100 for the full control effect; potency is the fitted concentration of half-maximal effect.
SMILES,Tau FP inhib,TR SRC2 fluor cs,Tau fluor cs,Tau ThT inhib,TRb SRC2 PPI
CCN(CC)c1ccc(C=C2C(=O)N(C)C(=S)N(C)C2=O)o1,-11.5%,1.9%,-1.2%,10µM*,3.2%
CNP(=O)(OC)Oc1ccc(C(C)(C)C)cc1Cl (stereo unspecified),.,1.9%[201 µM],.,.,-2.3%[201 µM]
CC1=C(O)C(=O)[C@@H]2O[C@@H]2C1=O,20µM*,-4.6%,?,15.8µM*,0.4%
O=C1NC(=O)C(=Cc2ccccc2OCCOc2ccc([N+](=O)[O-])cc2)C(=O)N1,?,-1.0%,-15.9%,?,8.0%
CN1C[C@@H](C(=O)N[C@@]2(C)O[C@]3(O)C4CCCN4C(=O)[C@@H](Cc4ccccc4)N3C2=O)C=C2c3cccc4[nH]cc(c34)C[C@@H]21 (stereo partly specified),?,?,?,?,-8.6%
CCOc1cccc(OCC)c2c(C)[n+](CC3CCCO3)c(C)c1-2 (stereo unspecified),?,-9.8%,?,20µM*,-21.4%
Cc1[nH]n(-c2ccccc2)c(=O)c1C(c1cccc([N+](=O)[O-])c1O)c1c(C)[nH]n(-c2ccccc2)c1=O,-9.4%,1.9%,?,7.94µM*,1.3%
COc1ccc(-n2cnc3cc(C(=O)N4CCC5(CC4)OCCO5)ccc32)cc1,-1.5%,-0.5%,-7.4%,-5.3%,2.0%
CN/C(=N\[N+](=O)[O-])NCc1cnc(Cl)s1,.,1.4%[201 µM],.,.,4.1%[201 µM]
CC(=O)OC1CC2C(C)(C)C(O)C=C[C@@]2(C)C2CC[C@]3(C)C(=CC(=O)OC3c3ccoc3)[C@]12C (stereo partly specified),?,0.0%,-14.1%,35.5µM*,-5.1%
COCc1cnc(C2=NC(C)(C(C)C)C(=O)N2)c(C(=O)O)c1 (stereo unspecified),.,-1.4%[201 µM],.,.,1.0%[201 µM]
Cc1ccccc1C(=O)Nc1sc2c(c1C(=O)O)CCC(C(C)(C)C)C2 (stereo unspecified),-7.9%,-2.5%,?,20µM*,3.1%
COc1cc(Cl)c(OC)cc1Cl,.,-0.8%[201 µM],.,.,-0.3%[201 µM]
CCOc1ccc2nc(NC(=O)c3cccn(Cc4ccccc4C)c3=O)sc2c1,-8.2%,2.5%,-17.2%,-1.4%,-1.3%
CCN1C(=O)c2ccccc2Sc2ccc(NC(=O)Nc3ccc(Br)c(C)c3)cc21,15.8µM*,-14.7%,?,13.9%,0.4%
Cl.Cl.Cl.Cl.Cl.Cl.N.N.N.N.NNNNN.NNNNN.O.O.[Ru].[Ru].[Ru],?,-4.5%,?,22.4µM*,-13.6%
Oc1c(Br)cc(Br)cc1Oc1ccc(Br)cc1Br,?,-8.6%,?,31.6µM*,-3.5%
CCN1C(=O)c2ccccc2Sc2ccc(NC(=O)Cc3ccc(OC)c(OC)c3)cc21,-4.2%,-14.2%,?,-2.2%,-0.1%
CCOc1ccc2nc(N=Nc3c(O)[nH]c(=O)[nH]c3=O)sc2c1,1.4%,-25.6%,-17.3%,4.47µM*,5.7%
CN1C(=O)C(=Cc2ccccc2OCCOc2ccc([N+](=O)[O-])cc2)C(=O)N(C)C1=O,?,0.3%,?,10µM*,-1.6%
Nc1cc(N2CCNCC2)ccc1[N+](=O)[O-],7.1%,0.8%,2.2%,?,1.1%
O=C1Nc2ccccc2Sc2ccccc21,1.8%,0.3%,11.3%,14.2%,-3.3%
CCOP(=S)(Oc1cnc(C(C)(C)C)nc1)OC(C)C (stereo unspecified),.,-0.8%[201 µM],.,.,-1.8%[201 µM]
CC(C)c1ccc(N2C(=O)NC(=O)/C(=C\c3cnc(-c4ccccc4)nc3)C2=O)cc1,?,1.2%,-19.3%,22.4µM*,1.4%
N#CC(C#N)=Cc1ccc(O)cc1,.,?,.,.,0.7%
SMILES,Tau FP inhib,TR SRC2 fluor cs,Tau fluor cs,Tau ThT inhib,TRb SRC2 PPI
O=C(O)c1ccccc1SCC(=O)N1c2ccccc2Sc2ccccc21,6.5%,0.0891µM*[quencher],-0.1%,3.8%,-18.5%[53 µM]
O=C1NC(=O)N(c2ccccc2)C(=O)/C1=C/c1ccoc1,-9.3%,8.4%,-5.5%,?,-11.3%
CC(C)C[C@H]1C(=O)N2CCCC2[C@]2(O)O[C@](NC(=O)[C@@H]3C=C4c5cccc6[nH]cc(c56)CC4N(C)C3)(C(C)C)C(=O)N12 (stereo partly specified),?,28.3%,?,12.6µM*,-9.0%
CC(C)[C@H]1C(=O)N2CCC[C@H]2[C@]2(O)O[C@](NC(=O)[C@@H]3C=C4c5cccc6[nH]cc(c56)C[C@H]4N(C)C3)(C(C)C)C(=O)N12,?,-2.8%,?,?,-4.1%
CCCc1cc2c(n1Cc1ccco1)C(C)C1CN(C(=O)c3ccccc3)C(C)(C(=O)OC)C21 (stereo unspecified),?,1.3%,-12.0%,22.4µM*,12.8%
CN1CC[C@]2(C)c3cc(O)ccc3N(C)[C@@H]12,.,-3.9%[53 µM],.,.,-2.5%[53 µM]
O=c1[nH]c(=S)n(-c2ccc(Cl)cc2)c(O)c1C=Nc1ccc(N2CCOCC2)cc1,-7.2%,1.7%,?,25.1µM*,-1.2%
COc1ccc(Cn2c(N)c(C(=O)NCc3ccco3)c3nc4ccccc4nc32)cc1,-6.5%,-7.0%,?,20µM*,-20.7%
Cc1cc(C(C#N)c2ccc(Cl)cc2)c(Cl)cc1NC(=O)c1cc(I)cc(I)c1O (stereo unspecified),.,44.7µM*[quencher],.,.,?
CCNc1nc(NC(C)C)nc(SC)n1,.,-4.2%[201 µM],.,.,-4.5%[201 µM]
CCC[CH2][Sn]([CH2]CCC)[CH2]CCC,.,2.4%[201 µM],.,.,0.6%[201 µM]
CC(C)(C)C(=O)[C@@H](Oc1ccc(Cl)cc1)n1cncn1,.,-1.3%[201 µM],.,.,2.8%[201 µM]
CC(C)[C@@]1(NC(=O)[C@@H]2C=C3c4cccc5[nH]cc(c45)C[C@H]3N(C)C2)O[C@@]2(O)[C@@H]3CCCN3C(=O)[C@H](Cc3ccccc3)N2C1=O,?,27.9%,?,12.6µM*,?
CCc1cc(C)cc(CC)c1-c1c(OC(=O)C(C)(C)C)n2n(c1=O)CCOCC2,.,0.7%[201 µM],.,.,-1.4%[201 µM]
O=C1NC(=O)C(=Cc2ccc(Oc3ccc([N+](=O)[O-])cc3)cc2)C(=O)N1,?,-0.4%,-8.4%,12.6µM*,-3.1%
CCN(CC)c1ccc(/C=C/[N+](=O)[O-])cc1,-8.6%,-2.4%,?,15.8µM*,-10.4%
O=C(O)C1(O)c2ccccc2-c2ccc(Cl)cc21 (stereo unspecified),.,2.4%[201 µM],.,.,6.3%[201 µM]
CC1CCCN(c2ccc(C(=O)N3CCC4(CC3)OCCO4)cc2[N+](=O)[O-])C1 (stereo unspecified),-1.6%,-0.5%,2.8%,-11.9%,2.2%
CCOP(=S)(OCC)OC(Cl)C(Cl)(Cl)Cl (stereo unspecified),.,-3.0%[201 µM],.,.,-5.2%[201 µM]
O=[N+]([O-])c1ccc(Oc2ccc(C(F)(F)F)cc2[N+](=O)[O-])cc1,.,0.5%[201 µM],.,.,-0.8%[201 µM]
COc1cc(C(c2c(C)[nH]n(-c3ccccc3)c2=O)c2c(C)[nH]n(-c3ccccc3)c2=O)cc(OC)c1OC,-1.8%,-1.7%,-19.8%,?,-6.3%
C/C(=N\NP(=S)(c1ccccc1)c1ccccc1)c1ccc(O)cc1O,-2.6%,-1.1%,31.6µM*[quencher],?,5.4%
O=C(c1ccc2nc(-c3ccco3)c(-c3ccco3)nc2c1)N1CCC2(CC1)OCCO2,20µM*,-21.9%,?,8.91µM*,-6.9%
O=C(O)C(F)(F)C(F)(F)C(F)(F)C(F)(F)C(F)(F)F,.,1.1%[201 µM],.,.,-1.5%[201 µM]
COc1nn(C(=O)NS(=O)(=O)c2ccccc2OC(F)(F)F)c(=O)n1C,.,-0.7%[201 µM],.,.,-0.3%[201 µM]
CCOc1nc(C(Cl)(Cl)Cl)ns1,.,-3.8%[201 µM],.,.,-10.4%[201 µM]
